Here are results for eight compounds from PubChem BioAssay (NCI).

Values joined by “and” are separate entries in the source; they are usually repeats but may differ in a detail not shown here. Identical values can stand only once. This is part of a sample that, as a whole, favours compounds with a hit. Of some 83,000 tested, about 20% had one in any assay.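 Negative percent growth values reflect cell death: -40 means 40% of the cells present at the start died, and -100 means all died.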 Unmarked numbers belong to inactive results. Active and inactive are the calls of the source. Rule for the calls: active = growth percent below 10; inactive = the rest.

Some test systems named below: NCI-H23 lung; NCI-H226 lung; NCI-H322M lung; HOP-62 NSCLC; NCI-H460 lung; HOP-92 NSCLC; NCI-H522 lung; A549/ATCC NSCLC; 786-0 renal; COLO 205 colon; DU-145 prostate; K-562 leukemia; MALME-3M melanoma; MDA-MB-231 breast; RXF 393 renal; SF-268 CNS; SF-295 CNS; SF-539 CNS; UACC-257 melanoma; M14 melanoma.
Common to all, as to test: NCI-60 one-dose screen, 48 h (100 = growth as untreated, 0 = no growth, -100 = all killed)
Common to all, as to details: 10 µM

Take `Cn1c(O)c(N=O)c(=O)n(C)c1=O`: the growth is 94.4% and 95.1% with NCI-H23 lung; 93.3% and 103% in the test on NCI-H226 lung; 97.1% and 101% in the test on NCI-H322M lung; 101% and 90.9% with HOP-62 NSCLC; 110% and 102% with NCI-H460 lung; 101% and 85.9% in the test with HOP-92 NSCLC. Further, the growth with NCI-H522 lung is 91% and 74.7%; in the test on A549/ATCC NSCLC it was 107% and 98.1%; in the test on 786-0 renal, 104% and 93.3%; in the test on COLO 205 colon it was 110% and 111%; in the test with DU-145 prostate it was 98.1% and 106%; with K-562 leukemia, 94.1% and 95.2%. Besides, the growth was 99.1% and 107% in the test with MALME-3M melanoma; 107% and 101% in the test with MDA-MB-231 breast; 107% and 115% in the test on RXF 393 renal; 92.8% and 97.5% in the test on SF-268 CNS; 102% and 93.7% in the test with SF-295 CNS; 102% and 90.7% with SF-539 CNS. In addition, the growth in the test with UACC-257 melanoma is 99.3% and 95.7%; in the test on M14 melanoma, 111% and 102%.
As for `O=C1CCC(=O)N1SC(Cl)(Cl)Cl`, the growth in the test with NCI-H23 lung is 108%; in the test on NCI-H226 lung, 101%; with NCI-H322M lung, 106%; in the test on HOP-62 NSCLC it was 113%; with NCI-H460 lung it was 108%; in the test on HOP-92 NSCLC, 105%. Also, the growth was 80.4% in the test with NCI-H522 lung; 107% with A549/ATCC NSCLC; 106% in the test with 786-0 renal; 112% in the test with COLO 205 colon; 120% with DU-145 prostate; 95.3% with K-562 leukemia. The growth in the test with MALME-3M melanoma was 118%; in the test on MDA-MB-231 breast, 113%; with RXF 393 renal, 108%; in the test on SF-268 CNS it was 109%; with SF-295 CNS it was 117%; in the test with SF-539 CNS, 109%. The figures for the growth with UACC-257 melanoma and in the test on M14 melanoma were 110% and 108%, respectively.
Regarding `Cc1ccc(C(=O)C2C(c3ccccc3)N2C2CCCCC2)cc1` (centres undefined), the growth in the test with NCI-H23 lung was 102% and 88.4%; in the test with NCI-H226 lung, 100% and 94.7%; with NCI-H322M lung, 107%; with HOP-62 NSCLC, 112% and 101%; in the test on NCI-H460 lung it was 98.6% and 92%; in the test with HOP-92 NSCLC, 78.1%. The growth is 90.5% and 75.5% with NCI-H522 lung; 99.9% and 105% with A549/ATCC NSCLC; 101% and 97.6% in the test on 786-0 renal; 126% and 110% in the test on COLO 205 colon; 105% and 111% in the test with DU-145 prostate; 87.3% and 83% in the test on K-562 leukemia. The growth was 98.1% and 97.9% in the test on MALME-3M melanoma; 117% and 112% in the test with MDA-MB-231 breast; 111% and 96.8% with RXF 393 renal; 111% and 102% in the test on SF-268 CNS; 106% in the test on SF-295 CNS; 99.9% and 103% with SF-539 CNS. Moreover, the growth in the test on UACC-257 melanoma is 89.9% and 98.6%; with M14 melanoma, 93.8% and 92.2%.
As for `O=[N+]([O-])c1ccc(N2CCOCC2)c2c1no[n+]2[O-]`, the growth in the test on NCI-H23 lung was 13.1%; with NCI-H226 lung, 35.7%; with NCI-H322M lung it was 28.1%; in the test on HOP-62 NSCLC it was 8.11% (active); in the test with NCI-H460 lung it was 6.53% (active); in the test with HOP-92 NSCLC, -31.9% (active). Besides, the growth in the test with NCI-H522 lung is -70.5% (active); with A549/ATCC NSCLC, 21.4%; in the test with 786-0 renal, -12.8% (active); with COLO 205 colon, -53.1% (active); with DU-145 prostate it was 6.63% (active); in the test with K-562 leukemia, -29.6% (active). For the same compound, the growth in the test on MALME-3M melanoma was -12.6% (active); in the test with MDA-MB-231 breast it was 34.3%; in the test with RXF 393 renal it was -31.4% (active); with SF-268 CNS it was 4.58% (active); in the test with SF-295 CNS, 20.5%; with SF-539 CNS, -22.3% (active). Also, the growth in the test on UACC-257 melanoma is 41%; with M14 melanoma it was 0.168% (active).
On to `CC(Cc1ccc2c(c1)OCO2)NN` (centres undefined), for which the growth is 90.5% in the test on NCI-H23 lung; 87.1% with NCI-H226 lung; 99.5% in the test with NCI-H322M lung; 73.9% with HOP-62 NSCLC; 105% in the test with NCI-H460 lung; 76.6% with HOP-92 NSCLC. The growth in the test with NCI-H522 lung was 84%; in the test with A549/ATCC NSCLC, 82.8%; in the test on 786-0 renal, 88.2%; with COLO 205 colon, 99%; with DU-145 prostate it was 113%; in the test with K-562 leukemia, 82%. In addition, the growth in the test with MALME-3M melanoma was 97.2%; in the test with MDA-MB-231 breast, 104%; with RXF 393 renal it was 111%; with SF-268 CNS, 100%; with SF-295 CNS it was 91%; with SF-539 CNS it was 91.9%. Also, in the test on M14 melanoma, the growth is 96.7%.
As to `COC12c3c(C)cc(O)c4c(=O)occ(c34)C(=O)C1C13COC(=O)c4c(O)cc(C)c(c41)C(=O)C2C3OC(C)=O` (centres undefined), the growth is 99.7% in the test with NCI-H23 lung; 100% in the test with NCI-H226 lung; 95.4% with NCI-H322M lung; 82.3% in the test on HOP-62 NSCLC; 97.9% in the test with NCI-H460 lung; -9.88% (active) in the test on HOP-92 NSCLC. Also, the growth in the test with A549/ATCC NSCLC was 107%; in the test on 786-0 renal, 95.7%; in the test on COLO 205 colon, 103%; with DU-145 prostate, 113%; in the test on K-562 leukemia it was 97.8%; in the test on MALME-3M melanoma, 92.7%. Also, the growth was 100% in the test with MDA-MB-231 breast; 115% with RXF 393 renal; 100% in the test with SF-268 CNS; 95.9% in the test on SF-539 CNS; 106% in the test with UACC-257 melanoma.
Regarding `CCOP(=O)(OCC)/C(C#N)=C/c1ccc(Br)cc1`, the growth with NCI-H23 lung was 92.9%; in the test with NCI-H226 lung, 96.2%; in the test with NCI-H322M lung, 105%; in the test on HOP-62 NSCLC, 89.7%; in the test with NCI-H460 lung it was 104%; in the test with HOP-92 NSCLC, 69.6%. The growth in the test with NCI-H522 lung is 89.7%; in the test on A549/ATCC NSCLC, 102%; in the test with 786-0 renal, 104%; with COLO 205 colon, 109%; in the test with DU-145 prostate, 107%; in the test on MALME-3M melanoma, 107%. The growth with MDA-MB-231 breast is 106%; with SF-268 CNS, 95.2%; in the test with SF-295 CNS it was 106%; in the test with SF-539 CNS it was 95.9%; with UACC-257 melanoma, 93.7%; in the test with M14 melanoma, 98.4%.
For the compound `Oc1ccccc1-c1ccccc1`, the growth in the test on NCI-H23 lung is 98.9% and 104%; with NCI-H226 lung, 104% and 99.3%; in the test with NCI-H322M lung, 91.5% and 109%; in the test with HOP-62 NSCLC it was 101% and 103%; with NCI-H460 lung it was 104%; in the test with HOP-92 NSCLC it was 98.7% and 112%. Moreover, the growth is 95.2% in the test on NCI-H522 lung; 100% and 95.8% with A549/ATCC NSCLC; 105% with 786-0 renal; 110% and 112% in the test with COLO 205 colon; 103% and 113% with DU-145 prostate; 93.2% and 97.2% in the test on K-562 leukemia. Moreover, the growth in the test with MALME-3M melanoma is 99.1% and 106%; with MDA-MB-231 breast, 95%; in the test with RXF 393 renal it was 99% and 106%; in the test on SF-268 CNS it was 98% and 104%; in the test on SF-295 CNS, 105% and 112%; in the test with SF-539 CNS, 103%. In addition, the growth with UACC-257 melanoma was 97.6% and 97.1%; in the test with M14 melanoma it was 113%.
